This passage reports outcome and AC50 results from PubChem BioAssay (EPA / NIEHS).

Activity calls are given as the source filed them. Rule for the calls: active = hit-call score of the fitted dose curve at least 0.9, where 1 is the maximum; inactive = score below 0.9.

The AC50 is the midpoint of the concentration-response curve, whichever way the signal moves.

One assay is described as follows: BSK_3C_uPAR: BioMAP Diversity Plus: 3C Assay for Urokinase-type plasminogen activator receptor (uPAR) Biomarker Activity (AID 2282998). To be noted: BioMAP 3C HUVEC, uPAR biomarker ELISA; actives raise or lower the signal. In outline:
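Endothelial primary cells of human umbilical vein origin received test chemical; 24 h later uPAR was assayed by ELISA. Fitting was bidirectional, DMSO as negative control.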
In general terms: In an ELISA, binding on a coated surface is turned into a signal by an enzyme label.
Consider `CC(C)COC(=O)CCCCC(=O)OCC(C)C`, for which the result was inactive.
Turning to `O=C1O[C@H]([C@H](O)CO)C(O)=C1O`, the outcome was inactive.
The same measure, in the same setting: the same measure for `C/C=C/c1ccc(OC)cc1`: “inactive”.
As for `O=NO`, the outcome was inactive.
Turning to `O=C(O)c1cccnc1`, the outcome was inactive.
The same measure, in the same setting: the same measure for `CCCCOC(=O)CCCCC(=O)OCCCC`: “inactive”.
On to `O=C(Oc1ccccc1)c1cccc(C(=O)Oc2ccccc2)c1`, for which the result was inactive.

The next assay in a line: BSK_3C_VCAM1: BioMAP Diversity Plus: 3C Assay for Vascular cell adhesion molecule 1 (VCAM1) Biomarker Activity (AID 2282999). To be noted: BioMAP 3C HUVEC, VCAM1 ELISA, cytokine-stimulated; actives raise or lower the signal. In outline:
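Human umbilical vein endothelial cells (3C system), biomarker read by ELISA 24 h after dosing; bidirectional fit against DMSO baseline. Cytotoxicity tracked by SRB total-protein staining in parallel cultures at biomarker time.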
In the case of `CCCCC(CC)COP(=O)(OCC(CC)CCCC)OCC(CC)CCCC` (configuration not stated), the concentration at half-maximal activity (AC50) is 20 µM (active).
Regarding `Oc1ccccc1O`, the AC50 was 2.17 µM (active).
Take `CC1=C(C)S(=O)(=O)CCS1(=O)=O`: the result was inactive.
On to `CC(C)(O)c1ccc(CNC(=O)c2cccnc2Oc2ccc(F)cc2)cc1`, for which the outcome was inactive.
`COC(=O)CCC(=O)OC`: the result was inactive.
For the molecule `CC(C)COC(=O)CCCCC(=O)OCC(C)C`, the outcome was inactive.
As for `COc1ccc(C(=O)Nc2nc3ccccc3c(NCc3ccccc3)c2C#N)cc1`, the result was inactive.
For the molecule `O=C1O[C@H]([C@H](O)CO)C(O)=C1O`, the result was inactive.
Turning to `C/C=C/c1ccc(OC)cc1`, the outcome was inactive.
Still for that read-out and setting: the same measure for `O=C(O)CN(CC(=O)O)CC(=O)O`: “inactive”; for `O=NO`: “inactive”; for `CO[C@@H]1COCC[C@@H]1N[C@@H]1CC[C@@](C(=O)N2CCc3ncc(C(F)(F)F)cc3C2)(C(C)C)C1`: “inactive”.
As for `CCCC[C@H]1CN(CC2CCOCC2)C(=O)OC12CCN(C1(C)CCN(C(=O)c3c(C)ncnc3C)CC1)CC2`, the outcome was inactive.
As for `CCc1cc(C2=C(C(=O)O)N(c3ccccc3C(F)(F)F)S(=O)(=O)c3ccccc32)cc2c1OCO2`, the outcome was inactive.
As for `Oc1ccc(O)cc1`, the concentration at half-maximal activity (AC50) was 15.6 µM (active).
Turning to `Cc1cc(SC2=C(O)C[C@@](CCc3ccc(N)cc3)(C(C)C)OC2=O)c(C(C)(C)C)cc1CO`, the result was inactive.
As for `CN(C)CCCN(C)CCCN(C)C`, the outcome was inactive.
Take `O=C(O)c1cccnc1`: the result was inactive.
Consider `CCCCCCCCCC[N+](C)(C)[O-]`, for which the result was inactive.
`CCCCc1nc2cccnc2n1Cc1ccc(-c2ccccc2-c2nnn[nH]2)cc1`: the outcome was inactive.
Regarding `CC1(C)C(=O)NC(=O)N1CO`, the outcome was inactive.
Consider `CCCCCCCCCCCCCCOS(=O)(=O)O`, for which the result was inactive.
`CCc1nc(N)nc(N)c1-c1ccc(Cl)cc1`: the outcome was inactive.
On to `COC(=O)[C@H]1[C@H]2C[C@@H]3c4[nH]c5cc(OC)ccc5c4CCN3C[C@H]2C[C@@H](OC(=O)c2cc(OC)c(OC)c(OC)c2)[C@@H]1OC`, for which the AC50 was 11.4 µM (active).
For `CCCCCCC(CCCCCCCCCCC(=O)OCC(COC(C)=O)OC(C)=O)OC(C)=O` (configuration not stated), the outcome was inactive.
`COC(=O)CCCC(=O)OC`: the outcome was inactive.
As for `O=C1c2c(O)cccc2Cc2cccc(O)c21`, the result was inactive.
Take `CCCCOC(=O)CCCCC(=O)OCCCC`: the result was inactive.
As to `CN(C)CCCN1c2ccccc2Sc2ccc(Cl)cc21`, the AC50 was 36.8 µM (active).
For `O=C(Oc1ccccc1)c1cccc(C(=O)Oc2ccccc2)c1`, the outcome was inactive.

A further assay is described as follows: BSK_4H_Eotaxin3: BioMAP Diversity Plus: 4H Assay for Eotaxin 3 Biomarker Activity (AID 2283000).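 For outcome: CCL26 protein level quantified by ELISA in parallel with SRB cytotoxicity check.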 Particulars: primary human endothelial cells (HUVEC); actives raise or lower the signal. In a few lines:
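Readout is Eotaxin-3 (CCL26) level by ELISA in primary human umbilical vein endothelial cells harvested 24 h after chemical exposure; activity fitted in both directions against DMSO control.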
On to `CCCCC(CC)COP(=O)(OCC(CC)CCCC)OCC(CC)CCCC` (configuration not stated), for which the AC50 was 20 µM (active).
In the case of `Oc1ccccc1O`, the outcome was inactive.
Consider `CC1=C(C)S(=O)(=O)CCS1(=O)=O`, for which the outcome was inactive.
As for `CC(C)(O)c1ccc(CNC(=O)c2cccnc2Oc2ccc(F)cc2)cc1`, the result was inactive.
Take `COC(=O)CCC(=O)OC`: the result was inactive.
Turning to `CC(C)COC(=O)CCCCC(=O)OCC(C)C`, the result was inactive.
Regarding `COc1ccc(C(=O)Nc2nc3ccccc3c(NCc3ccccc3)c2C#N)cc1`, the outcome was inactive.
`O=C1O[C@H]([C@H](O)CO)C(O)=C1O`: the result was inactive.
As to `C/C=C/c1ccc(OC)cc1`, the result was inactive.
On to `O=C(O)CN(CC(=O)O)CC(=O)O`, for which the outcome was inactive.
Regarding `O=NO`, the result was inactive.
Turning to `CO[C@@H]1COCC[C@@H]1N[C@@H]1CC[C@@](C(=O)N2CCc3ncc(C(F)(F)F)cc3C2)(C(C)C)C1`, the outcome was inactive.
Still for that read-out and setting: the same measure for `CCCC[C@H]1CN(CC2CCOCC2)C(=O)OC12CCN(C1(C)CCN(C(=O)c3c(C)ncnc3C)CC1)CC2`: “inactive”; for `CCc1cc(C2=C(C(=O)O)N(c3ccccc3C(F)(F)F)S(=O)(=O)c3ccccc32)cc2c1OCO2`: “inactive”.
As to `Oc1ccc(O)cc1`, the AC50 is 20 µM (active).
With `Cc1cc(SC2=C(O)C[C@@](CCc3ccc(N)cc3)(C(C)C)OC2=O)c(C(C)(C)C)cc1CO`, the result was inactive.
For `CN(C)CCCN(C)CCCN(C)C`, the outcome was inactive.
Same read-out and setting: the same measure for `O=C(O)c1cccnc1`: “inactive”.
`CCCCCCCCCC[N+](C)(C)[O-]`: the result was inactive.
Still for that read-out and setting: in the case of `CCCCc1nc2cccnc2n1Cc1ccc(-c2ccccc2-c2nnn[nH]2)cc1` it was “inactive”; in that of `CC1(C)C(=O)NC(=O)N1CO`, “inactive”.
Consider `CCCCCCCCCCCCCCOS(=O)(=O)O`, for which the result was inactive.
For `CCc1nc(N)nc(N)c1-c1ccc(Cl)cc1`, the result was inactive.
Consider `COC(=O)[C@H]1[C@H]2C[C@@H]3c4[nH]c5cc(OC)ccc5c4CCN3C[C@H]2C[C@@H](OC(=O)c2cc(OC)c(OC)c(OC)c2)[C@@H]1OC`, for which the AC50 was 25.7 µM (active).
Regarding `CCCCCCC(CCCCCCCCCCC(=O)OCC(COC(C)=O)OC(C)=O)OC(C)=O` (configuration not stated), the result was inactive.
Turning to `COC(=O)CCCC(=O)OC`, the result was inactive.
As for `O=C1c2c(O)cccc2Cc2cccc(O)c21`, the result was inactive.
`CCCCOC(=O)CCCCC(=O)OCCCC`: the result was inactive.
With `CN(C)CCCN1c2ccccc2Sc2ccc(Cl)cc21`, the half-maximal activity concentration (AC50) was 35.9 µM (active).
For `O=C(Oc1ccccc1)c1cccc(C(=O)Oc2ccccc2)c1`, the outcome was inactive.
